Bioassay records: PubChem BioAssay, National Center for Advancing Translational Sciences (NCATS)
The list is not random: actives were taken first. Their share in the collection is about 2.7%.
a7 integrin act – integrin-mediated muscular dystrophy alleviation activation. alpha7betagal myoblasts, beta-gal FDG fluorescence, 48 h. Potency, µM (titrated, usually from 38.3 µM), without a hit: at the highest dose activation, hits mostly activators. actives 0.064% (n = 350,000);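 also: 100% = response of the positive control SU9516; nearly all actives have a fitted effect of over 60% in size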
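Alpha7betagal+/- myoblasts (passage 13) were plated 16-24 hr, then exposed to compounds (1:260 dilution of DMSO stock) for 48 hours at 37C. After MPER lysis, β-galactosidase reporter activity was read as FDG fluorescence (ex 480/em 540) after 30 minutes.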
HEK293 tox – cytotoxicity in counter-screen for GLP-1R inverse agonists. HEK293 cAMP-luciferase reporter cells, luminescence, 24 h. Potency, µM (titrated, usually from 38.3 µM), without a hit: at the highest dose activity change, negative = inhibition, usual class: inhibitors. actives 0.13% (n = 410,000). AID 624418;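 also: loss of luciferase light is scored as toxicity; % is scaled to controls: 0 for no effect and ±100 for the full control effect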
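A 23 nL compound transfer followed 12 hours of cell culture at 37 deg C; exposure then lasted 24 hr. Luciferase assay detection reagent was dispensed and plates read for luminescence after a 12 min room-temperature wait.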
BRCA1 expr act – increases BRCA1 expression | MCF7-BRCA1-FFLuc reporter, luminescence, 48 h; response scale: scaled: vehicle 0%, 10 µM genistein 100% | Potency, µM (top dose mostly 46.1 µM), for inactives: at the highest dose activation, actives largely listed as activators | actives 1.1% (n = 380,000) | AID 624202; also: nearly all actives have a fitted effect of over 80% in size
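Cells: MCF7-BRCA1-FFLuc, 2000/well. Exposure: 48 h, 37 °C, 5% CO2. Read: luminescence, 15 min post-substrate. Controls: genistein 10 microM (maximal activation), DMSO (neutral).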
GLP1R ag – activates the human GLP-1 receptor | P43220 | HEK293 GLP-1R CRE-luciferase, luminescence, 4-6 h; cells express a hypersensitive GLP-1R form | Potency, µM (top dose mostly 45.6 µM), for the others: at the top dose activation, usual class: activators | actives 0.007% (n = 380,000); also: % of control where 0% means no effect
Target sequence (P43220 whole entry, looked up): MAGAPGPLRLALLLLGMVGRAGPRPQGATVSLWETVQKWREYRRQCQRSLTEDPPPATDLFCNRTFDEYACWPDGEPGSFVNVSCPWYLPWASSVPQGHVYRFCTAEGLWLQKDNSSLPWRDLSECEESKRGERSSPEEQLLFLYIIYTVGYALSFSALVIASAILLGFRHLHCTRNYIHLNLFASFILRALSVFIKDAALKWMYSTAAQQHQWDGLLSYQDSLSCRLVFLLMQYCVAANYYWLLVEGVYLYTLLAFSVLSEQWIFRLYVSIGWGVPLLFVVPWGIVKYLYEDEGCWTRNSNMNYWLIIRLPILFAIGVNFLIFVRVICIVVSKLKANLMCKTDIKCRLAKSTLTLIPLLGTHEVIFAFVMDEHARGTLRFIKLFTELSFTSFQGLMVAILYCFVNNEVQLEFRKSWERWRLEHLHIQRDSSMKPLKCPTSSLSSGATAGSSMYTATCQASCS
GLP1R inv ag – inverse agonists of human GLP-1 receptor; P43220; HEK293 GLP-1R CRE-luciferase, luminescence, 24 h; GLP-1R form is constitutively active; Potency, µM (series often up to 38.3 µM), without a hit: at the highest dose activity change, negative = inhibition, usual class: inhibitors; actives 1.6% (n = 410,000); AID 624417; also: % is scaled to controls: 0 for no effect and ±100 for the full control effect; nearly all actives have a fitted effect of over 55% in size
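Inverse agonism was detected as reduced cAMP-driven luciferase luminescence after 24 h compound treatment. The cells were HEK293 clones expressing constitutively active human GLP-1R with the reporter. Reporter-only and GPR119 cell lines served as counterscreen controls.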
* marks the source's active call; other numbers are inactive results; i = inactive; ? = inconclusive; . = not tested or not shown; [ ] = dose if it differs, or a comment. Calls follow the shape of the dose curve; as a rule, active = well fitted curve in the direction sought with a large enough effect; inconclusive = small, poorly fitted or top-dose-only effect, or another doubt; inactive = no such curve, though single readings can be large; an effect the other way counts as inactive or inconclusive. Potency is read from the fitted curve at half-maximal effect.

SMILES	a7 integrin act	HEK293 tox	BRCA1 expr act	GLP1R ag	GLP1R inv ag
COc1ccccc1NC(=O)N(Cc1ccco1)Cc1cc2cccc(C)c2[nH]c1=O	11%	-14%	-39%	1%	11µM*
CCCc1nn2c(=O)cc(COC(=O)c3ccccc3NC(=O)COc3ccccc3F)nc2s1	.	4%	.	.	12%
COC(=O)c1nc(NC(=S)NC(=O)c2cccs2)sc1C	-3%	-8%	-52%	1%	-5%
COc1ccc(Oc2c(C=O)c3ccccc3n2C)cc1	-28%	-16%	0%	-4%	10µM*
O=c1cnn([C@@H]2O[C@H](CO)[C@@H](O)[C@H]2O)c(=O)[nH]1	.	4%	2%	-6%	1µM*
Cc1ccc2sc(N(CCCN(C)C)C(=O)c3ccc(S(=O)(=O)N(C)C4CCCCC4)cc3)nc2c1C	-54%	?	-88%	-7%	2.8µM*
CN(CC(=O)Nc1cccc(F)c1)C(=O)c1ccc(-c2ccc(Cl)cc2)o1	11µM*	13%	0%	3%	?
CCOC(=O)N1CCC(N(CCN(C)C)C(=S)Nc2cccc(C)c2)CC1	-15%	-14%	-2%	-3%	1%
Cc1ccc(S(=O)(=O)N2CCN(c3nc(-n4c(=O)[nH]c5ccccc54)nc4ccccc34)CC2)cc1	.	.	-20%	.	.
CC(Nc1ncnc2c1cnn2-c1cccc(Cl)c1)c1ccccc1 (configuration not stated)	.	-22%	.	.	?
COc1ccc(CN2CCNC(=O)C2CC(=O)NCCc2c[nH]c3ccccc23)c(OC)c1 (configuration not stated)	10µM*	8%	-3%	9%	11%
COc1ccc(-c2nc3ccccc3s2)cc1NC(=O)c1ccccc1OC	.	6%	.	.	22%
Cc1cccc(NC(=O)C2CCCN(S(=O)(=O)c3ccc(Br)s3)C2)c1 (configuration not stated)	.	-13%	.	.	?
C/C(=N/NC(=O)c1cccc(N2CCCC2=O)c1)c1ccc(Br)cc1	5%	15%	30%	-4%	13%
CCCCOc1ccc(CC(=O)N(C)O)cc1	.	.	-25%	.	.
Cc1ccsc1/C=C(\CC(=O)O)c1nc2ccccc2o1	-9%	-12%	7.9µM*	-1%	15%
Cc1ccc(C)c(NC(=O)CSc2nc(=O)n(CCN(C)C)c3c2CCC3)c1	.	2%	.	.	7%
CC(C)c1onc(C(=O)N2CCN(C(c3ccccc3)c3ccccc3)CC2)c1[N+](=O)[O-]	-12%	27%	0%	-3%	2.5µM*
COc1cccc2cc(-c3ccccc3)c(=O)oc12	11%	-7%	2.5µM*	13%	3%
COc1ccc(C(=O)Nc2ccccc2C(=O)OCc2cc(=O)n3c4c(sc3n2)CCCC4)cc1	.	5%	.	.	-3%
CCn1c(COc2ccccc2OC)nc2ccccc21	15%	-13%	24%	4%	-6%
CCn1c(CN2CCN(Cc3ccc(C)cc3)C(CCO)C2)nc2ccccc21 (configuration not stated)	-17%	-1%	6%	-3%	6.3µM*
CN(Cc1ccccc1)C(=O)CSc1nnc(-c2cccc(Cl)c2)o1	.	5%	.	.	10µM*
Clc1ccc2c(c1)C(N1CCNCC1)Cc1ccccc1S2 (configuration not stated)	-64%	-10%	-99%	-16%	8.9µM*
CCN(CC)c1cc(C)c2cc(NC(=O)c3cccc(OC)c3)ccc2n1	.	-27%	-40%	0%	10µM*
SMILES	a7 integrin act	HEK293 tox	BRCA1 expr act	GLP1R ag	GLP1R inv ag
Cc1ccccc1-c1ocnc1C(=O)Nc1ccccc1NC(=O)c1ccccn1	-11%	?	-66%	13%	4µM*
O=C(Nc1cnc2ccccn2c1=O)c1ccc(Cl)cc1	3%[7.66 µM]	-4%	11µM*	-15%	0%
O=c1oc2cc(OCc3c(F)cccc3Cl)ccc2cc1-c1ccccn1	-2%	-6%	?	-10%	7%
CCC(C)Sc1cc(-c2nc3ccc(C)cn3c2NCc2ccccc2)ccc1OC (configuration not stated)	-43%	-18%	-95%	-6%	?
Cc1cc(C)nc(S/C=C/C(=O)c2ccccc2F)n1	1%	3.5µM*	-77%	2%	?
O=C(Nc1nnc(C(F)(F)F)s1)c1ccc(Br)s1	-52%	?	-11%	-3%	-18%
O=C(OCCN1C(=O)c2cccc3c(N4CCOCC4)ccc(c23)C1=O)c1ccccc1Cl	3%	i	-65%	2%	?
Cc1nc(-c2cccc(S(=O)(=O)N3CCC(C(=O)NCc4ccccc4)CC3)c2)no1	.	-8%	.	.	-2%
CCOc1ccc(-c2nnc(-c3ccccc3)o2)cc1	24%	-3%	?	-13%	5µM*
COc1ccc(-c2nc(Cn3c(=O)cc(-c4ccccc4)c4c(C)nn(C)c43)c(C)o2)cc1OC	.	-7%	.	.	12%
Cc1nn(CCC(=O)Nc2ccccc2Br)c(=O)c2nn(-c3ccccc3)c(C)c12	.	25%	.	.	-4%
CC(NC(=O)c1ccc2nc(Cc3ccccc3)oc2c1)c1ccccc1 (configuration not stated)	.	-4%	.	.	-28%
N[C@H]1CN(c2c(F)cc3c(=O)c(C(=O)O)cn(C4C[C@@H]4F)c3c2Cl)CC12CC2 (some centres not stated)	.	.	.	-4%	.
COc1ccc(C(=O)Nc2ccc3c(c2)OCCO3)cc1	4%	-40%	-8%	-7%	13µM*
C=CCNC(=O)c1onc(CSc2ccc(Cl)cc2)c1C(=O)O	-1%	-4%	19%	-1%	2.2µM*
Cc1cc(C)c2sc(N3CCN(C(=O)C4CC4)CC3)nc2c1	.	-22%	?	.	6%
CCOC(=O)C1=CN(Cc2ccco2)S(=O)(=O)N(C)C1c1ccc2ccccc2c1 (configuration not stated)	-23%	-11%	-25%	2%	10µM*
COC(=O)c1ccc(CCc2cc(O)c(Br)cc2O)cc1	-54%	-22%	-36%	4%	66%
CC12C(=O)N(c3nccs3)C(=O)C1(C)C1CCC2O1 (configuration not stated)	22%	?	0%	3%	?
CCCn1nnc(NC(=O)c2ccc(-c3cccc(Cl)c3)o2)n1	6%	?	?	-3%	-28%
Cc1ccc(N2C(=O)C(CN3CCCC3)C2c2ccccc2)cc1 (configuration not stated)	-47%	-7%	-23%	6%	10µM*
